Outcome and Potency data for 31 compounds are collected here from PubChem BioAssay (NCATS).

A short description of assay [1]: Confirmation and Secondary Assay for Modulators of Hemoglobin Beta Chain Splicing at IVS2 705 locus (AID 930).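 Also: HeLa cells stably expressing the EGFP-705 splicing reporter; GFP fluorescence per well restored by corrected splicing of the IVS2-705 intron in EGFP; series mostly up to about 46 µM.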 Summed up: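 HeLa IVS2-705 EGFP reporter cells, 500/well, compound 2 d at 37C; correct splicing yields fluorescent EGFP. Control: 500 nM antisense PNA. Read-out: total peak GFP intensity.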
The nature of assay [2]: MultiTox-Fluor Cytotoxicity Assay - LYMP1-001 - Dead Cells (AID 946). Also: potency is read from the fitted curve at half-maximal effect. Summed up:
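LYMP1-001 lymphoblastoid cells (2500/well) treated 16 h at 37 C. Dead-cell protease cleavage of bis-AAF-R110 read at Ex/Em 485/520. Normalized to DMSO and 15 uM tetraoctylammonium bromide; AC50 from Hill fits.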

Assay [3] is described as follows: MultiTox-Fluor Cytotoxicity Assay - LYMP1-001 - Live Cells (AID 947).
A short description of assay [4]: Cell Viability - LYMP1-002 - Assay at 16 hr (AID 948). Put shortly:
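Acute cytotoxicity is scored as a concentration-dependent fall in intracellular ATP in a human lymphoblastoid line (LYMP1-002) after 16 hr compound exposure at 37 C, measured by luciferase luminescence.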

The nature of assay [5]: MultiTox-Fluor Cytotoxicity Assay - LYMP1-002 - Live Cells (AID 955).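 Also: cells exposed to compound for 16 hours.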 Summed up: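 After 16 h compound exposure at 37 C, live LYMP1-002 lymphoblastoid cells (2500/well) were quantified by cleavage of cell-permeant GF-AFC substrate, read at 405/510 nm after 60 min. Concentration-response fitted with Hill equation for AC50.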
In assay [6] the target is Pyruvate kinase (Leishmania mexicana) (UniProt Q27686). In words: qHTS Validation Assay for Inhibitors of Leishmania Mexicana Pyruvate Kinase (AID 945). Summed up:
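Eight-point qHTS titrations; enzyme 0.2 nM LmPYK (E451W mutant); substrates 0.5 mM PEP, 0.1 mM ADP; 7 mM MgCl2; 1 h room temperature; PKLight luminescence normalized to neutral control.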

The target in assay [7] is Pyruvate kinase PKM (Homo sapiens) (UniProt P14618). Put plainly: qHTS Assay for Activators of Human Muscle Pyruvate Kinase (AID 954; active = well fitted curve in the direction sought with a large enough effect, not every such curve was filed as active). Put shortly:
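Compound pinned into substrate mix (0.5 mM PEP, 0.1 mM ADP), then 0.1 nM PKM2 added; 1 h, RT. Stop/detection luciferase reagent added, luminescence read. Normalized to no-inhibition and no-enzyme or reference-inhibitor controls.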
A general note: In qHTS, concentration-response curves come from the screen itself.

Assay [8] in a line: qHTS Assay for Identification of Small Molecule Agonists for Thrombopoietin (TPO) Signaling Pathway (AID 917). Put shortly: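 Quantitative HTS for pathway activators: compounds were pin-transferred onto IL-3-starved Ba/F3 cells expressing human TPO receptor, TPO was added at its EC50 (26 pM final), and after 24 hrs at 37 C reporter luciferase was measured.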
Assay [9] deals with Muscarinic acetylcholine receptor M1 (Rattus norvegicus) (UniProt P08482). Put plainly: qHTS Assay for Antagonists of Acetylcholine Muscarinic M1 Receptor: Kinetic Measurement of Intracellular Calcium Response (AID 943).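 Also: Fluo-4 calcium signal as peak divided by basal fluorescence over 4 min; series mostly up to about 35 µM; nearly all actives have a fitted effect of over 75% in size.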 Summed up: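 Antagonism measured as reduction of carbachol-evoked (EC80, 100 nM final) calcium flux in rat M1-CHO cells after 10 min compound exposure. Fluo-4 signal read kinetically; ratio of maximal to basal fluorescence.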
Chain of Muscarinic acetylcholine receptor M1 (Rattus norvegicus) (P08482 whole entry, looked up): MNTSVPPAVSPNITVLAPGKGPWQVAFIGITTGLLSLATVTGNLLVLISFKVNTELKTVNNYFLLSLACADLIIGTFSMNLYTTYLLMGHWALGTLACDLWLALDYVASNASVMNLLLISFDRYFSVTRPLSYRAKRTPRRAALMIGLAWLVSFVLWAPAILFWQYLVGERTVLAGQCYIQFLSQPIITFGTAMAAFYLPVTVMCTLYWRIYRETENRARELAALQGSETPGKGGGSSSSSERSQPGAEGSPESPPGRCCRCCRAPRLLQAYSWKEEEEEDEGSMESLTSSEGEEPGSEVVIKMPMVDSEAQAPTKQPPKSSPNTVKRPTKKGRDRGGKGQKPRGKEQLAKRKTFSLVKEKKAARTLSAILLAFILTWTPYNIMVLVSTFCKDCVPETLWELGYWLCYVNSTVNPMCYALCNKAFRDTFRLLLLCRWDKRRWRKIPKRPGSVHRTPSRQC

For assay [10] the target is unchanged. Put plainly: qHTS Assay for Antagonists of Acetylcholine Muscarinic M1 Receptor: Measurement of IP-One Response (AID 944). Also: nearly all actives have a fitted effect of over 75% in size. Summed up: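 IP1 accumulation measured via TR-FRET between d2-IP1 and Eu-cryptate anti-IP1 antibody after carbachol (200 nM, EC80) stimulation for 30 min; rat M1-transfected CHO cells received compound 10 min before agonist.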

Structures are written as SMILES. Inconclusive results are not listed. A call without a number means that no potency is given here. Active and inactive are the calls of the source. Unless noted, calls follow the shape of the dose curve; as a rule, active = well fitted curve in the direction sought with a large enough effect; inconclusive = small, poorly fitted or top-dose-only effect, or another doubt; inactive = no such curve, though single readings can be large; an effect the other way counts as inactive or inconclusive.

Chain of Pyruvate kinase (Leishmania mexicana) (Q27686 2-499 E452W): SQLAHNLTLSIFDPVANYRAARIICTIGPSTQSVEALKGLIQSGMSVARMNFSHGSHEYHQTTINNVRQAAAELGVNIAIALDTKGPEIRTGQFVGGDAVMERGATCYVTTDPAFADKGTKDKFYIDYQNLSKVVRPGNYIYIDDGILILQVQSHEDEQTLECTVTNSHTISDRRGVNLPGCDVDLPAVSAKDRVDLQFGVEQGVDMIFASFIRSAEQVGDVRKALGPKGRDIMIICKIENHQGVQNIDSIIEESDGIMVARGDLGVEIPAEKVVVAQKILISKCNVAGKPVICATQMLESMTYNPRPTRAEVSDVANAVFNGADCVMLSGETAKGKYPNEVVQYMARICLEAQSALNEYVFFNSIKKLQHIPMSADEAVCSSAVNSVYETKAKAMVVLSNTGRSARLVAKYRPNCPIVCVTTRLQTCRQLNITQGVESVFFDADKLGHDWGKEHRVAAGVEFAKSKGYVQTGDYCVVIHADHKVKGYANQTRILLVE
Chain of Pyruvate kinase PKM (Homo sapiens) (P14618 whole entry, looked up): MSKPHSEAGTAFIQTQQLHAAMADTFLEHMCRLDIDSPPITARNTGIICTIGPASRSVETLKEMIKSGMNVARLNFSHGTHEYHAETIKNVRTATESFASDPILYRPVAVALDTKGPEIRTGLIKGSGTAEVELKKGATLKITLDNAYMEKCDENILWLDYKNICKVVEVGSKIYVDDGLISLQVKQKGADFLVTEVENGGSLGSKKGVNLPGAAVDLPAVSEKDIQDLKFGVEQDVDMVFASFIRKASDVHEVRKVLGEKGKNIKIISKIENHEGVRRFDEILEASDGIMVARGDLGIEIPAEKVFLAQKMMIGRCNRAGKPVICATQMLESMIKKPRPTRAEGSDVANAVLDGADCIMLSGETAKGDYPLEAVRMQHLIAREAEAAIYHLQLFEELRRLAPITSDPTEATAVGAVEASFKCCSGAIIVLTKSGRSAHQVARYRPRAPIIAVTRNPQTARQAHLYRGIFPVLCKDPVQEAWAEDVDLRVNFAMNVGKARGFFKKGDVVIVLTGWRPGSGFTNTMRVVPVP

Turning to `NC(=O)c1ncn(C2OC(CO)C(O)C2O)n1` (stereo not given), the call in [1] was inactive.
Turning to `CCOC(C)=O`, the Potency result in assay [2] was “inactive”. The compound was called inactive in assay [3], in assay [4] and in [5].
As for `CC1=C(/C=C/C(C)=C/C=C/C(C)=C/C=C/C=C(C)/C=C/C=C(C)/C=C/C2=C(C)CCCC2(C)C)C(C)(C)CCC1`, in assay [1], the compound was classed as inactive.
Regarding `CC(O)CO` (stereo not given), the Potency result in [2] is “inactive”. Also, the result in assay [3], in [4] and in assay [5] was inactive.
For the compound `IC(I)I`, the Potency result in [2] is “inactive”. Besides, the call in assay [3], in [4] and in assay [5] was inactive.
On to `CC1=C(/C=C/C(C)=C/C=C/C(C)=C/CO)C(C)(C)CCC1`, for which the compound was classed as inactive in assay [1], in assay [4] and in assay [5].
As to `Cc1ccccc1`, the Potency entry in [2] was “inactive”. The outcome in assay [3], in assay [4] and in assay [5] was inactive.
As for `CCCC(=O)Nc1ncnc2c1ncn2C1OC2COP(=O)(O)OC2C1OC(=O)CCC` (stereo not given), in assay [1], the call was inactive.
On to `CC[N+](C)(C)Cc1ccccc1Br`, for which the compound was classed as inactive in assay [6] and in assay [7].
For `COc1ccc(CCNC[C@H](O)c2ccc(O)cc2)cc1OC`, the compound was called inactive in assay [8], in assay [6] and in assay [7].
As to `CC(C)(C)NC(=O)[C@@H]1C[C@@H]2CCCC[C@@H]2CN1C[C@@H](O)[C@H](Cc1ccccc1)NC(=O)[C@H](CC(N)=O)NC(=O)c1ccc2ccccc2n1`, the Potency in assay [2] is 50.1 µM (active).
Regarding `CN=C(NC#N)Nc1ccc(C2=NNC(=O)C[C@@H]2C)cc1`, the result in [8], in assay [9], in assay [10], in assay [6] and in assay [7] was inactive.
On to `O=S(=O)(O)O`, for which, in assay [2], the Potency entry was “inactive”. Moreover, the call in assay [3], in [4] and in assay [5] was inactive.
In the case of `CCOc1ccc2c(c1)C(C)=CC(C)(C)N2`, the compound was classed as inactive in assay [1], in assay [3], in assay [4] and in assay [5]. For the same compound, in assay [2], the Potency entry is “inactive”.
As to `O=C(O)CCC(=O)C(=O)O`, in [2], the Potency entry was “inactive”. The result in assay [3], in assay [4] and in assay [5] was inactive.
Turning to `O=C(O)CN(CCN(CC(=O)O)CC(=O)O)CC(=O)O`, the call in assay [1] was inactive.
Same read-out and setting: next, `CC1=C(/C=C/C(C)=C/C=C/C(C)=C/C=C/C=C(C)/C=C/C=C(C)/C=C/C2=C(C)C(=O)CCC2(C)C)C(C)(C)CCC1=O`: “inactive”.
For `CCCCCCCC/C=C\CCCCCCCC(=O)O`, the Potency result in assay [2] was “inactive”. For the same compound, the outcome in assay [4] and in [5] was inactive.
Turning to `CN1Cc2c(N)cccc2C(c2ccccc2)C1` (stereo not given), the compound was called inactive in [1].
As for `CCCCCCCC(=O)O`, the Potency entry in assay [2] was “inactive”. For the same compound, the compound was classed as inactive in [3], in [4] and in assay [5].
As for `C[C@@H]1CCC2[C@@H](C)[C@@H](O)O[C@@H]3O[C@@]4(C)CC[C@@H]1[C@@]23OO4` (stereo not given in full), in [1], the outcome was inactive.
The same measure, in the same setting: next, `CC(C(=O)O)c1ccc(N2Cc3ccccc3C2=O)cc1` (stereo not given): “inactive”.
Consider `C=CCSSSCC=C`, for which the compound was called inactive in assay [1].
Same read-out and setting: the result for `Nc1c(Br)cc(Br)cc1CNC1CCC(O)CC1` (stereo not given) reads “inactive”.
Regarding `Nc1ccn([C@H]2CS[C@@H](CO)O2)c(=O)n1`, in assay [2], the Potency entry was “inactive”. Besides, the compound was classed as inactive in [3], in assay [4] and in assay [5].
For the compound `CCCCC/C=C\C/C=C\CCCCCCCC(=O)O`, the Potency result in assay [2] is “inactive”. Also, the compound was classed as inactive in [4] and in [5].
Take `CC(C)=O`: in assay [2], the Potency entry is “inactive”. For the same compound, the compound was classed as inactive in assay [3], in assay [4] and in assay [5].
Regarding `CC1=C2[C@@H]([C@H](C)CC[C@H]2/C=C(\C)C(=O)O)[C@H](O)C1`, the Potency entry in [2] is “inactive”. For the same compound, the compound was classed as inactive in [3], in [4] and in assay [5].
Take `O=CCCCC=O`: the Potency result in [2] was “inactive”. The result in [4] and in [5] was inactive.
For `CCC(=O)NCCC1CCc2ccc3c(c21)CCO3` (stereo not given), the call in assay [1] was inactive.
The same measure, in the same setting: the result for `Oc1cc(O)c2c(c1)OC(c1ccc(O)c(O)c1)C(O)C2` (stereo not given) reads “inactive”.
